PubChem BioAssay
Active and inactive are the calls of the source.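 The calls were made as follows, unless noted: active = fluorescence slope higher than the sample average by over 3 SD (cut at about -0.22 in these data, passing the limit was not always enough); inactive = the rest.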

Tests used:
[1] = inhibitors of TNFa-induced NFkB p65 translocation, primary screen, imaging, HUVEC, MLSMR starter and 10KST1 sets (AID 438;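 active = inhibition above 20% together with a positive visual image hit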;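 also: compound added about 3h40 before a 20 min TNFalpha stimulation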;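 as to inhibition: signal is the nuclear over cytoplasmic p65 intensity ratio per well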); settings: HUVEC TNFa-induced p65 nuclear translocation; cell count: measured here: nuclei count (cytotoxicity indicator), at 2.08 µM; inhibition: at 2 µM, stronger effect = higher value, 0% TNFa-plus-vehicle, 100% no-TNFa wells
[2] = inhibitors of mutant huntingtin aggregation, primary screen, imaging, exon1htt(103Q)mCFP cells, high-content imaging (AID 483;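 active = visual image review flags a hit and inhibition of aggregation exceeds 20%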;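 also: compound exposure lasted 3 days before fixation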;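 as to nuclei count: percent of the per-plate median nuclei count of sample wells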); settings: exon1htt(103Q)mCFP cell line, aggregate imaging, at 2 µM; inhibition of aggregation: stronger effect = higher value; nuclei count: measured here: cell count, toxicity
[3] = inhibitors of E-selectin induction by TNFa, primary screen, imaging, HUVEC, immunofluorescence, MLSMR starter and 10KST1 sets (AID 487;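 active = visually confirmed hit in the image check and inhibition above 20%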;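 as to inhibition: signal is fraction of cell area covered by stained E-selectin grains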;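 as to nuclei count: 100% = median nuclei count of all wells on the same plate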); settings: HUVEC TNFalpha-induced E-selectin immunofluorescence imaging, at 2 µM; inhibition: stronger effect = higher value; nuclei count: measured here: cell number, toxicity
[4] = target: Voltage-gated potassium channel subunit beta-2 (Rattus norvegicus) (UniProt P62483); assay: KvBeta enzyme negative modulators, primary screen, biochemical, NADPH fluorescence (AID 622); settings: recombinant KvBeta, 4-cyanobenzaldehyde reduction, at 10 µM, stronger effect = higher value;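 also: slope of raw intensity against log time taken from 70 to 1610 s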
[5] = target: Voltage-gated potassium channel subunit beta-2 (Rattus norvegicus) (UniProt P62483); assay: KvBeta positive modulators, primary screen, biochemical, NADPH fluorescence (AID 623;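 active = NADPH fluorescence slope more negative than the mean of all samples by about 3 SD, 99.7% confidence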;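 also: fluorescence intensity change per second fitted from 20 to 320 s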); settings: Recombinant KvBeta, NADPH fluorescence decrease slope, 10 min; at 10 µM; stronger effect = lower value
[6] = target: Alpha-2C adrenergic receptor (Homo sapiens) (UniProt P18825); assay: modulators of alpha2C/GIRK thallium flux, primary screen, cell-based, HEK293 alpha2C/GIRK1/2 (AID 624;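 active = fluorescence slope after compound addition differing from the mean of all screened samples at 99.7% confidence, in either direction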;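 also: slope of fluorescence ratio to pre-addition baseline per second over 15 to 24 s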); settings: thallium flux BTC fluorescence, at 10 µM, actives lie on both sides
[7] = inhibitors of Sendai virus-induced IRF3 signaling, primary screen, TLR/RLR signaling modifier project, cell-based, Sendai virus stimulus, luciferase, 10K MLSCN set (AID 602276;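 active = inhibition at or above 50% at 10 µM; inactive = inhibition below 50%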;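 also: firefly luciferase from ISG56 promoter only with Renilla not read in this screen; 0% = Sendai virus plus DMSO and 100% = medium plus DMSO without virus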); settings: HEK293 RL24 IRF3 luciferase reporter, at 10 µM, stronger effect = higher value
[8] = inhibitors of poly I:C-induced TLR3 signaling, primary screen, cell-based, poly I:C stimulus, luciferase, 10K MLSCN set (AID 602277;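 active = inhibition of the reporter signal at or above 50%; inactive = inhibition below 50%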); settings: HEK293-TLR3 RL24 IRF3 luciferase reporter, at 10 µM, stronger effect = higher value

Voltage-gated potassium channel subunit beta-2 (Rattus norvegicus), sequence (P62483 whole entry, looked up): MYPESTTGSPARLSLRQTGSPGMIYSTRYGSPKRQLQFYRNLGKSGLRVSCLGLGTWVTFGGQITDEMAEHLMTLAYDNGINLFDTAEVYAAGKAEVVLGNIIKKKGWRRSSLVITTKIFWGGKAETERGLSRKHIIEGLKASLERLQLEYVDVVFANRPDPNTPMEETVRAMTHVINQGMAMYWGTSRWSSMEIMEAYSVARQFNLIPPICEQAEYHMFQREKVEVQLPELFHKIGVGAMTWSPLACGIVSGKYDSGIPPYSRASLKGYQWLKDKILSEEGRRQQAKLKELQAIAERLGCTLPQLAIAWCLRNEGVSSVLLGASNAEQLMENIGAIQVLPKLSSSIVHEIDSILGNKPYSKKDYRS
Alpha-2C adrenergic receptor (Homo sapiens), sequence (P18825 whole entry, looked up): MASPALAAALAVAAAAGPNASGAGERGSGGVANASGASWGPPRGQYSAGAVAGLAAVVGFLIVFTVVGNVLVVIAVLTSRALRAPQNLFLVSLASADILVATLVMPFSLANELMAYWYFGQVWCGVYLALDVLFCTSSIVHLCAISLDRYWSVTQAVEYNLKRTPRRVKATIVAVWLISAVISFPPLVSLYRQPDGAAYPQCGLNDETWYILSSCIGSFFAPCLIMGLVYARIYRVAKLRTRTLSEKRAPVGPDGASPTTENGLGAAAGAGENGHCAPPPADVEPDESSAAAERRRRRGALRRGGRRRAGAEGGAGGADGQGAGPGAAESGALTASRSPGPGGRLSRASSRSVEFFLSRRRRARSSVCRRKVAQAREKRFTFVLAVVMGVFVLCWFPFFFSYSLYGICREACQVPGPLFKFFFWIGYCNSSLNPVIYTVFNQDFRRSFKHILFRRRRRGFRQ

SMILES	cell count [1]	inhibition [1]	inhibition of aggregation [2]	nuclei count [2]	inhibition [3]	nuclei count [3]	fluorescence slope [4]	NADPH fluorescence slope [5]	slope [6]	inhibition [7]	inhibition [8]
Cc1nnc(SCc2ccccc2F)n1NCc1cccs1	767	-3.9% (inactive)	-8.1% (inactive)	106%	-71% (inactive)	113%	-0.47 (inactive)	-4.7e-05 (inactive)	0.00631 (inactive)	-2.84% (inactive)	-9.57% (inactive)
S=c1[nH]nc(-c2ccccc2)n1C1C=CCCC1 (stereo not drawn)	240	0.4% (inactive)	14.7% (inactive)	94%	-329% (inactive)	146%	-0.465 (inactive)	-1.5e-05 (inactive)	0.00318 (inactive)	4.48% (inactive)	35.6% (inactive)
COc1cc2c(cc1OC)C(c1cccnc1)CC(=O)N2 (stereo not drawn)	481	-7.4% (inactive)	-12.3% (inactive)	71.7%	-30.8% (inactive)	117%	-0.513 (inactive)	-2.9e-05 (inactive)	0.00629 (inactive)	9.14% (inactive)	14.4% (inactive)
Cn1nnnc1SCC(=O)N1CCN(c2cccc(Cl)c2)CC1	360	-2.9% (inactive)	10.8% (inactive)	94.4%	-206% (inactive)	115%	-0.619 (inactive)	-2.9e-06 (inactive)	0.00492 (inactive)	7.81% (inactive)	11.3% (inactive)
CCOC(=O)c1ccc(NS(=O)(=O)c2ccc3c(c2)oc(=O)n3C)cc1	467	1.3% (inactive)	25.3% (inactive)	72.9%	10.3% (inactive)	107%	-0.602 (inactive)	-1.1e-05 (inactive)	0.00688 (inactive)	-7.08% (inactive)	14% (inactive)
COc1ccc(NC(=O)N(C2CCCCC2)C2CCN(C(C)C)CC2)c(OC)c1	676	-7.8% (inactive)	-12.8% (inactive)	79.5%	-10.8% (inactive)	109%	-0.518 (inactive)	9.2e-06 (inactive)	0.0051 (inactive)	2.2% (inactive)	15.1% (inactive)
CCOC(=O)N1CCN(C(=O)CSc2nnc(Cc3ccccc3)o2)CC1	645	-6.9% (inactive)	10.1% (inactive)	123%	-53.8% (inactive)	102%	-0.525 (inactive)	-3.6e-05 (inactive)	0.00629 (inactive)	2.23% (inactive)	10.9% (inactive)
COCCNC(=O)CN1C(=O)CSc2ncccc21	673	-6.7% (inactive)	-43.1% (inactive)	115%	-62.1% (inactive)	117%	-0.413 (inactive)	-1.6e-05 (inactive)	0.00576 (inactive)	11.1% (inactive)	28.9% (inactive)
CCCOc1ccc(OCCSc2ncccn2)cc1	811	-13% (inactive)	24.7% (inactive)	108%	-93.3% (inactive)	108%	-0.454 (inactive)	2.1e-05 (inactive)	0.0061 (inactive)	-39.4% (inactive)	-92% (inactive)
COc1ccc2ccccc2c1CN1CCN(C)CC1	441	-7.1% (inactive)	-14.9% (inactive)	93.7%	-40.6% (inactive)	123%	-0.444 (inactive)	-0.000107 (inactive)	0.00594 (inactive)	7.96% (inactive)	27.9% (inactive)
CN(C(=O)Cn1c(=O)n(CCCCC(=O)NC2CCCC2)c(=O)c2ccccc21)C1CCCCC1	347	-1.2% (inactive)	-6.6% (inactive)	107%	-15.5% (inactive)	117%	-0.478 (inactive)	1.3e-07 (inactive)	0.00575 (inactive)	16.4% (inactive)	25.2% (inactive)
CCn1c(SCC(=O)c2ccc(OC)cc2)nnc1C(C)NC(=O)c1ccc(OC)cc1 (stereo not drawn)	449	-1.8% (inactive)	2.6% (inactive)	96.2%	-41.9% (inactive)	129%	-0.409 (inactive)	2.1e-05 (inactive)	0.00558 (inactive)	-3.91% (inactive)	9.81% (inactive)
CCCCCCOC(=O)C(C#N)c1nc2ccccc2nc1N1CCCCC1 (stereo not drawn)	513	5.7% (inactive)	6.3% (inactive)	89.3%	-28.3% (inactive)	137%	-0.393 (inactive)	3.7e-05 (inactive)	0.00357 (inactive)	6.89% (inactive)	23.9% (inactive)
Cc1cc(C)nc(SCCS(=O)Cc2ccc(Cl)cc2)n1 (stereo not drawn)	306	-3.8% (inactive)	-16.7% (inactive)	108%	32.1% (inactive)	95%	-0.503 (inactive)	6.2e-06 (inactive)	0.00559 (inactive)	5.96% (inactive)	8.92% (inactive)
CCCCCOC(=O)C1=C(C)N(C)C(=O)NC1c1cc(Br)c(O)c(OC)c1 (stereo not drawn)	563	-9.9% (inactive)	-39.7% (inactive)	105%	25.8% (inactive)	105%	-0.624 (inactive)	5.7e-06 (inactive)	0.0067 (inactive)	1.53% (inactive)	21.1% (inactive)
COC(=O)C(CC(C)C)NC(=O)CSc1nc(-c2ccccc2)c(C#N)c(=O)[nH]1 (stereo not drawn)	467	-10.9% (inactive)	-13% (inactive)	64.5%	-3.8% (inactive)	81.7%	-0.402 (inactive)	-0.000101 (inactive)	0.0059 (inactive)	15.4% (inactive)	28.8% (inactive)
Cc1cccc(-n2ncc3c(N(CCO)CCO)ncnc32)c1	635	1.4% (inactive)	-5% (inactive)	53.9%	-35.6% (inactive)	125%	-0.513 (inactive)	-1.8e-05 (inactive)	0.00728 (inactive)	-28.4% (inactive)	-84.3% (inactive)
c1ccc(OCc2nc3ccccc3[nH]2)cc1	443	-6.5% (inactive)	9.8% (inactive)	75.8%	-77.6% (inactive)	132%	-0.392 (inactive)	-5.8e-05 (inactive)	0.00568 (inactive)	-47.4% (inactive)	-118% (inactive)
COc1cc2c(cc1OC)C(C)N(C(=O)c1cc3n(n1)C(C(F)(F)F)CC(c1ccco1)N3)CC2 (stereo not drawn)	591	9.6% (inactive)	-0.8% (inactive)	97.6%	-22% (inactive)	96.6%	-0.613 (inactive)	1.3e-05 (inactive)	0.00369 (inactive)	25.6% (inactive)	19.1% (inactive)
COc1ccc(-c2noc(CSc3nc(N)c(-c4ccccc4)c(=O)[nH]3)n2)cc1OC	338	5.8% (inactive)	-0.8% (inactive)	97.1%	-12.1% (inactive)	122%	-0.441 (inactive)	2.8e-05 (inactive)	0.00653 (inactive)	12% (inactive)	15.6% (inactive)
O=C(OCC(=O)N1CCCCCC1)c1cccs1	295	7.1% (inactive)	3.3% (inactive)	103%	4.3% (inactive)	107%	-0.53 (inactive)	-5.7e-05 (inactive)	0.00485 (inactive)	-20.1% (inactive)	-75.3% (inactive)
COc1ccc(OCc2nc(C#N)c(N3CCN(c4ccc(OC)cc4)CC3)o2)cc1	479	2.9% (inactive)	-2.2% (inactive)	73.6%	15.1% (inactive)	89.2%	-0.421 (inactive)	2.3e-05 (inactive)	0.0041 (inactive)	-5.28% (inactive)	3.87% (inactive)
Cc1cc2ncn(C(=O)c3c(-c4ccccc4)noc3C)c2cc1C	202	-15.9% (inactive)	-7.9% (inactive)	85.7%	25.9% (inactive)	99.7%	-0.433 (inactive)	-2.6e-06 (inactive)	0.00548 (inactive)	5.72% (inactive)	18.2% (inactive)
Cc1cccc(NC(=O)CC(C)(C)C)c1	349	-6.6% (inactive)	12% (inactive)	95.6%	-1.1% (inactive)	99.8%	-0.369 (inactive)	2.2e-05 (inactive)	0.00657 (inactive)	10.5% (inactive)	6.01% (inactive)
CCOC(=O)N1CCN(c2c(NCC3CCN(Cc4cccc(C)c4)CC3)c(=O)c2=O)CC1	577	-2.7% (inactive)	25.8% (inactive)	104%	-67.1% (inactive)	129%	-0.507 (inactive)	-2.1e-05 (inactive)	0.00653 (inactive)	5.85% (inactive)	23.9% (inactive)
CCOC(=O)c1cn(CC)c2cc(N3CCOCC3)c(F)cc2c1=O	249	-5.5% (inactive)	4.6% (inactive)	72.9%	-45.9% (inactive)	114%	-0.592 (inactive)	-1e-05 (inactive)	0.00553 (inactive)	3.57% (inactive)	10.9% (inactive)
CCOc1ccc(-c2nc(C#N)c(N3CCCCCC3)o2)cc1	759	6% (inactive)	11.5% (inactive)	110%	-122% (inactive)	114%	-0.579 (inactive)	-1.9e-05 (inactive)	0.0066 (inactive)	-2.19% (inactive)	4.25% (inactive)
O=C(Cn1ncc2c(=O)oc3ccccc3c21)NCCCN1CCCC1=O	807	-9.2% (inactive)	10.5% (inactive)	84.8%	-33% (inactive)	116%	-0.576 (inactive)	-1.5e-05 (inactive)	0.00642 (inactive)	1.1% (inactive)	24.5% (inactive)
